Assay in all cases: DAPPL (digital affinity profiling via proximity ligation, sequencing); 10 mM Tris-HCl pH 7.5, 50 mM NaCl, 1 mM DTT, 4% glycerol, room temperature, 30 min; GST-TFs on glutathione beads, 16-mer random dsDNA library, 0.1% formaldehyde crosslink after washing; high values mean tight binding
What all share (conditions): protein: recombinant; tags: N-terminal GST; dsDNA, one strand shown

Assay [1] addresses T1, FLI1 (Homo sapiens, UniProt Q01543 1-452).
T1 sequence: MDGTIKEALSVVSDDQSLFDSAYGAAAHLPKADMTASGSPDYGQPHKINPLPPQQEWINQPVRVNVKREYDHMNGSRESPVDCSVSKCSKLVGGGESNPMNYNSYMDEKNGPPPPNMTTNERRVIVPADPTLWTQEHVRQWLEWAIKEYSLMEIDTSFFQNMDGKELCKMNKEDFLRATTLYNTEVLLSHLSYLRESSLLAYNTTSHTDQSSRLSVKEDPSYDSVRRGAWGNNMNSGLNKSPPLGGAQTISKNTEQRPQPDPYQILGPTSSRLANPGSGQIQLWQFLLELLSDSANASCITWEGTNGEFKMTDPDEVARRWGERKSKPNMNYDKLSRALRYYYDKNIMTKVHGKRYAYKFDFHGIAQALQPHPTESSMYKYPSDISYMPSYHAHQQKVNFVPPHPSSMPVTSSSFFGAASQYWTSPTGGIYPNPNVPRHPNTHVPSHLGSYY
The method, boiled down:
(§1)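 Pools were built from human transcription factors expressed in yeast as GST fusions, captured on glutathione beads and DNA-barcoded, along with a tag-only sample. Incubation with 200 nmole of a 16-mer random double-stranded DNA library lasted 30 min at room temperature in Tris/NaCl/DTT/glycerol buffer, and was followed by washing, 0.1% formaldehyde crosslinking, proximity ligation, PCR amplification and Illumina NextSeq500 sequencing. Binding signal is the quotient of each hexamer's read frequency for a factor and its frequency for the tag-only sample.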

Assay [2] concerns the target T2, ELK1 (Homo sapiens, UniProt P19419 1-428).
T2 sequence: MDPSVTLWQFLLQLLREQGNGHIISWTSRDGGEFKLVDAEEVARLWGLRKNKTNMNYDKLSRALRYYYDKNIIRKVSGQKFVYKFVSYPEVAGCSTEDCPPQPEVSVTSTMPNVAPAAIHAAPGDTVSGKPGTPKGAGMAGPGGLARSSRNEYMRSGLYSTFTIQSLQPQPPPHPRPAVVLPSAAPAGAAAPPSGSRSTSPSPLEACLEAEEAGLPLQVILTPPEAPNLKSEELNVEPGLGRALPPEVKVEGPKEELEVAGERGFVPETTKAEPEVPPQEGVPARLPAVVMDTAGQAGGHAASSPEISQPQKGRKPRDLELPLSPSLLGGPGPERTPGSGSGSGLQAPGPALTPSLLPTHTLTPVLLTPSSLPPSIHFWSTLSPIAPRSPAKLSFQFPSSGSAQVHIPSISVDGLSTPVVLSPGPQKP
The method, boiled down:
as §1

The target in assay [3] is T3, GABPA (Homo sapiens, UniProt Q06546 1-454).
T3 sequence: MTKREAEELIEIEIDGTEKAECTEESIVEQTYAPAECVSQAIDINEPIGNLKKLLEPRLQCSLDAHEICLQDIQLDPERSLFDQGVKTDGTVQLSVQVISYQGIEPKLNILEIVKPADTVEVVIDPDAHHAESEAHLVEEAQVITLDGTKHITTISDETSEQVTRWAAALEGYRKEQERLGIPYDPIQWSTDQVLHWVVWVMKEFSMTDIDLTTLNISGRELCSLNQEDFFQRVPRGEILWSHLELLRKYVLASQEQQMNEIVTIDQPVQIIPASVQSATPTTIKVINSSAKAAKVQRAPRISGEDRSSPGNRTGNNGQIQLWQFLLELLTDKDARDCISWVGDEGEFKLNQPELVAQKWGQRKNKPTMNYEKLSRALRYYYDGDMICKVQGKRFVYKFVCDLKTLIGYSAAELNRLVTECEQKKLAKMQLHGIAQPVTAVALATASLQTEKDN
The procedure, abridged:
as §1

The target in assay [4] is T4, ERG (Homo sapiens, UniProt P11308 1-479).
T4 sequence: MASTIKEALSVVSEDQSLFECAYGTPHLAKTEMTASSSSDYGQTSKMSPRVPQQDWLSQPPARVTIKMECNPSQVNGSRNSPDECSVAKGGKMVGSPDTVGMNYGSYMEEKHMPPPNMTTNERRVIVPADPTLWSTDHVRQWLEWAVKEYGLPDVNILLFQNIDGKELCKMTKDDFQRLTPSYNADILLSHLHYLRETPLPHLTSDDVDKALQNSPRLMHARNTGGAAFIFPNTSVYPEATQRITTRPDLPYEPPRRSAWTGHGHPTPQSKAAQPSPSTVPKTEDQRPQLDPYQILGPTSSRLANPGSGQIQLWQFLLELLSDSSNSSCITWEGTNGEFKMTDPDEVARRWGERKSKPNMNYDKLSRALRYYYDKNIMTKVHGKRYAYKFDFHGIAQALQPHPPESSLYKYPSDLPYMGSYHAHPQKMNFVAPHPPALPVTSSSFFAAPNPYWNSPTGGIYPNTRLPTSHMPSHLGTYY
The procedure, abridged: as §1

The target of assay [5] is ELF1 (Homo sapiens, UniProt P32519 1-619). The method, boiled down:
as §1

Assay [6] addresses T5, EHF (Homo sapiens, UniProt Q9NZC4 1-300).
T5 sequence: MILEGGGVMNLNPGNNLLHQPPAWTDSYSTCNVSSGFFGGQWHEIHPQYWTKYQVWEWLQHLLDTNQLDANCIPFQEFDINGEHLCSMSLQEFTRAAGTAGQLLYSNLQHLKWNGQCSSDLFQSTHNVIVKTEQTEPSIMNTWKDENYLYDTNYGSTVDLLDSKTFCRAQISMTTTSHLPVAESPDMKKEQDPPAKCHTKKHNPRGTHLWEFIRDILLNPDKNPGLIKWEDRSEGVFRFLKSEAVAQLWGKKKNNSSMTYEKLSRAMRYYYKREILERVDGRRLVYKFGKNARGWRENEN
The procedure, abridged:
as §1

In assay [7] the target is SPI1 (Homo sapiens, UniProt P17947 1-270). The method, boiled down: as §1
In assay [8] the target is SPIB (Homo sapiens, UniProt Q01892 1-262). The procedure, abridged: as §1
Chain of SPIB (Q01892 whole entry): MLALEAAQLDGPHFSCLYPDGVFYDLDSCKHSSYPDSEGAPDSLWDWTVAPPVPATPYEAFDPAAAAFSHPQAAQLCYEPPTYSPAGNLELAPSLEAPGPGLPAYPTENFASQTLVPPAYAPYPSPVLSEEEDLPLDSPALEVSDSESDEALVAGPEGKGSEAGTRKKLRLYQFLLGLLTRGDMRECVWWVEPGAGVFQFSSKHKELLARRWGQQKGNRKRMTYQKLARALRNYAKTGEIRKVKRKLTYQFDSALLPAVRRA
Assay [9] has as its target T6, ELK3 (Homo sapiens, UniProt P41970 1-407).
T6 sequence: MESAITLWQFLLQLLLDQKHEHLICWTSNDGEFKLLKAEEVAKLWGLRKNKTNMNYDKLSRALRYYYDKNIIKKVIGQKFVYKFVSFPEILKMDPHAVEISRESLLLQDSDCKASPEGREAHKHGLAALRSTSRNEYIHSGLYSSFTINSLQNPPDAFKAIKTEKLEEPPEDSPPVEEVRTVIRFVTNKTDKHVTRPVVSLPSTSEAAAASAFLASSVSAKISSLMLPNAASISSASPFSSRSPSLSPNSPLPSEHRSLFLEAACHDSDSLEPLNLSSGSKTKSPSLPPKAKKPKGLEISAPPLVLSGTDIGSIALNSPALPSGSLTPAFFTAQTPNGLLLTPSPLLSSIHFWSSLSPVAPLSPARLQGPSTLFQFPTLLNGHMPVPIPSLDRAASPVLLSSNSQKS
The procedure, abridged: as §1

Chain of ELF1 (P32519 whole entry): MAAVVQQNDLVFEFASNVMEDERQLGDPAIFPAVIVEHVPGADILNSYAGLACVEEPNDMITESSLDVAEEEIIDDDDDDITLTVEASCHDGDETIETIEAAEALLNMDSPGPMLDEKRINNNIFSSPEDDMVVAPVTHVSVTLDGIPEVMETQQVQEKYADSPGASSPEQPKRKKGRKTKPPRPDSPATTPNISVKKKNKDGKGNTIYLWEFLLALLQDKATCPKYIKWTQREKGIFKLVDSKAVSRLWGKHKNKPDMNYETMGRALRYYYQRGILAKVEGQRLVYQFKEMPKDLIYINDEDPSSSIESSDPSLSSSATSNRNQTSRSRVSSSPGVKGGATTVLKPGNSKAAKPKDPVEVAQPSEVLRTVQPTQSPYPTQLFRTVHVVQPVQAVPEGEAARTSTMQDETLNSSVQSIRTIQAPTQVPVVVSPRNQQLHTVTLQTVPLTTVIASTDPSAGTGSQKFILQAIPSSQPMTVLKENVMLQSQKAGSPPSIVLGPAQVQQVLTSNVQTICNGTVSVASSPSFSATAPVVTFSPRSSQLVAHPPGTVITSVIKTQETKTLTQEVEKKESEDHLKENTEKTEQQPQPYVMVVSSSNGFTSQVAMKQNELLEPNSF

Turning to ATCGAA, the binding signal in [1] was 1.11 fold enrichment (6-mer frequency, TF over GST control); in assay [2], 1.12 fold enrichment (6-mer frequency, TF over GST control); in assay [3] it was 1.1 fold enrichment (6-mer frequency, TF over GST control); in assay [4], 1.1 fold enrichment (6-mer frequency, TF over GST control); in assay [5] it was 1.14 fold enrichment (6-mer frequency, TF over GST control); in [6], 1.16 fold enrichment (6-mer frequency, TF over GST control). The binding signal was 1.13 fold enrichment (6-mer frequency, TF over GST control) in assay [7]; 1.18 fold enrichment (6-mer frequency, TF over GST control) in assay [8]; 1.08 fold enrichment (6-mer frequency, TF over GST control) in assay [9].

With TATTGA, the binding signal in assay [1] was 1.1 fold enrichment (6-mer frequency, TF over GST control); in [2] it was 1.16 fold enrichment (6-mer frequency, TF over GST control); in assay [3], 1.09 fold enrichment (6-mer frequency, TF over GST control); in assay [4], 1.13 fold enrichment (6-mer frequency, TF over GST control); in [5], 1.18 fold enrichment (6-mer frequency, TF over GST control); in [6], 1.15 fold enrichment (6-mer frequency, TF over GST control). For the same sequence, the binding signal in assay [7] was 1.05 fold enrichment (6-mer frequency, TF over GST control); in assay [8] it was 1.11 fold enrichment (6-mer frequency, TF over GST control); in assay [9], 1.01 fold enrichment (6-mer frequency, TF over GST control).

Consider AAACCT, for which the binding signal is 1.15 fold enrichment (6-mer frequency, TF over GST control) in assay [1]; 1.01 fold enrichment (6-mer frequency, TF over GST control) in assay [2]; 1.17 fold enrichment (6-mer frequency, TF over GST control) in [3]; 1.12 fold enrichment (6-mer frequency, TF over GST control) in [4]; 1.19 fold enrichment (6-mer frequency, TF over GST control) in assay [5]; 1.16 fold enrichment (6-mer frequency, TF over GST control) in assay [6]. The binding signal in [7] was 1.18 fold enrichment (6-mer frequency, TF over GST control); in [8], 1.11 fold enrichment (6-mer frequency, TF over GST control); in [9], 1.15 fold enrichment (6-mer frequency, TF over GST control).

On to ATCCTG, for which the binding signal in assay [1] is 1.38 fold enrichment (6-mer frequency, TF over GST control); in assay [2] it was 1.43 fold enrichment (6-mer frequency, TF over GST control); in assay [3] it was 1.34 fold enrichment (6-mer frequency, TF over GST control); in assay [4] it was 1.62 fold enrichment (6-mer frequency, TF over GST control); in [5], 1.36 fold enrichment (6-mer frequency, TF over GST control); in assay [6] it was 1.41 fold enrichment (6-mer frequency, TF over GST control). For the same sequence, the binding signal was 1.4 fold enrichment (6-mer frequency, TF over GST control) in assay [7]; 1.55 fold enrichment (6-mer frequency, TF over GST control) in [8]; 1.5 fold enrichment (6-mer frequency, TF over GST control) in [9].

On to TTCGCT, for which the binding signal in [1] is 1.19 fold enrichment (6-mer frequency, TF over GST control); in [2], 1.17 fold enrichment (6-mer frequency, TF over GST control); in assay [3] it was 1.32 fold enrichment (6-mer frequency, TF over GST control); in [4], 1.28 fold enrichment (6-mer frequency, TF over GST control); in assay [5] it was 1.18 fold enrichment (6-mer frequency, TF over GST control); in assay [6] it was 1.07 fold enrichment (6-mer frequency, TF over GST control). Also, the binding signal was 1.16 fold enrichment (6-mer frequency, TF over GST control) in assay [7]; 1.47 fold enrichment (6-mer frequency, TF over GST control) in assay [8]; 1.45 fold enrichment (6-mer frequency, TF over GST control) in assay [9].

For the sequence ATACAG, the binding signal in assay [1] is 1.16 fold enrichment (6-mer frequency, TF over GST control); in [2], 1.11 fold enrichment (6-mer frequency, TF over GST control); in assay [3], 1.29 fold enrichment (6-mer frequency, TF over GST control); in assay [4], 1.16 fold enrichment (6-mer frequency, TF over GST control); in assay [5], 1.13 fold enrichment (6-mer frequency, TF over GST control); in assay [6], 1.16 fold enrichment (6-mer frequency, TF over GST control). The binding signal in assay [7] is 1.12 fold enrichment (6-mer frequency, TF over GST control); in assay [8], 1.15 fold enrichment (6-mer frequency, TF over GST control); in [9], 1.07 fold enrichment (6-mer frequency, TF over GST control).

For ATCGAT, the binding signal is 1.16 fold enrichment (6-mer frequency, TF over GST control) in assay [1]; 1.1 fold enrichment (6-mer frequency, TF over GST control) in assay [2]; 1.19 fold enrichment (6-mer frequency, TF over GST control) in [3]; 1.15 fold enrichment (6-mer frequency, TF over GST control) in assay [4]; 1.15 fold enrichment (6-mer frequency, TF over GST control) in assay [5]; 1.19 fold enrichment (6-mer frequency, TF over GST control) in [6]. Besides, the binding signal in assay [7] was 1.21 fold enrichment (6-mer frequency, TF over GST control); in assay [8] it was 1.12 fold enrichment (6-mer frequency, TF over GST control); in assay [9] it was 1.1 fold enrichment (6-mer frequency, TF over GST control).
